The text below walks through data of PubChem BioAssay AID485314 (National Center for Advancing Translational Sciences (NCATS), 2010).

Out of some 340,000 compounds screened, about 4,500 (1.3%) were called active. Inconclusive results (about 5%) are left out. The call rests on the fitted dose curve; in most records, active means well fitted inhibition curve with a large enough effect; inconclusive means small, poorly fitted or top-dose-only effect, or another doubt; inactive means no such curve, though single readings can be large or run the other way. The full list was thinned out, with actives kept by preference.
On the % scale 0 is the no-effect control and ±100 the full control effect; potency means the concentration at half of the fitted maximal effect.

The experiment deals with DNA polymerase beta (Homo sapiens) (UniProt P06746). The experiment is described as follows: qHTS Assay for Inhibitors of DNA Polymerase Beta. The settings on record: Pol beta primer extension/strand displacement, fluorescence kinetic; series mostly up to 114 µM; activity change, negative = inhibition: at the top concentration. The source says: The base excision repair system in human cells is a target for therapeutic modulation of the response to irradiation treatment and DNA-damaging drugs. A key enzyme in this system is the bi-functional DNA polymerase known as DNA polymerase Beta (Pol Beta). The following is a homogeneous kinetic assay to study the primer extension and strand-displacement reaction catalyzed by pol beta.
A stepwise description of the 1536-well assay is shown in next Table. Three microliters of reagents (buffer in column 3 and 4 as negative control and 10 nM Pol beta in columns 1, 2, and 5-48) was dispensed into 1,536-well black solid-bottomed plate. Compounds (23 nL) were transferred via Kalypsys pin tool equipped with 1536-pin array (10 nL slotted pins, V&P Scientific, San Diego, CA). The plates were incubated for 15 min at room temperature, and 1 uL substrate (50 nM final concentration) were added to start the reaction and immediately read at 0 min read on Viewlux reader. The plate were further incubated for 10 min at room temperature, and then read on Viewlux again. Throughout the screen, reagent bottle and all liquid lines were chilled and made light-tight to minimize reagent degradation. All screening operations were performed on a fully integrated robotic system (Kalypsys, San Diego, CA) containing one RX-130 and two RX-90 anthropomorphic robotic arms (Staubli, Duncan, SC). Library plates were screened starting from the lowest and proceeding to the highest concentration, and a double-dipping step of the highest concentration was required to access higher concentrations of compounds. Vehicle-only plates, with DMSO being pin-transferred to the entire column 5-48 compound area, were inserted uniformly at the beginning and the end of each library in order to monitor for and record any shifts in the background, which can be affected by reagent dispensers or loss in enzyme activity overtime. Screening data were corrected, normalized, and concentration-effect relationships were derived by using publicly-available curve fitting algorithms developed in-house (http://ncgc.nih.gov/pub/openhts). A four parameter Hill equation was fitted to the concentration-response data by minimizing the residual error between the modeled and observed responses.
(In general: Quantitative high-throughput screening tests each substance at several concentrations.)
With `Cc1nc2ccccc2c(=O)n1-c1ccc(Cl)cc1Cl`, the “activity change, negative = inhibition” value is 47.9% (inactive).

In the case of `O=C1NC(=O)N(Cc2ccco2)C(=O)/C1=C\c1cccn1CCOc1ccccc1`, the “activity change, negative = inhibition” value is 9.43% (inactive).

For the compound `CCN1CCN(c2nc3c(c(=O)[nH]2)CCC3)CC1`, the “activity change, negative = inhibition” value was 40.3% (inactive).

Take `Cc1cccc(Cn2cccc(C(=O)Nc3ccc4c(c3)OCCO4)c2=O)c1`: the “activity change, negative = inhibition” value is 0.23% (inactive).

As to `O=C1CC(=O)N(Cc2ccccc2)C(=O)N1CCCCCCN1C(=O)CC(=O)N(Cc2ccccc2)C1=O`, the Potency was 28.2 µM (active).

As to `COc1cccc(N2C(=O)NC(=O)/C(=C\c3cn(C)c4ccccc34)C2=O)c1`, the “activity change, negative = inhibition” value was -23% (inactive).

For `Cc1ccc(NC(=O)N(Cc2ccc3c(c2)OCO3)C2CCN(Cc3ccccc3)CC2)cc1F`, the “activity change, negative = inhibition” value is -0.703% (inactive).

Regarding `COc1ccccc1N=C1SCCCN1C`, the “activity change, negative = inhibition” value is 2.97% (inactive).

With `CC(C)(C)c1ccc(CN2C(=O)CN=C(c3ccccc3)c3ccccc32)cc1`, the “activity change, negative = inhibition” value was 1.27% (inactive).

Regarding `COc1ccccc1N1CCN(C(CNC(=O)Oc2ccccc2)c2cccnc2)CC1` (stereo not given), the “activity change, negative = inhibition” value is 21.6% (inactive).

For `C=CCN1CCC23c4c5ccc(O)c4O[C@H]2C(=O)CC[C@@]3(O)C1C5` (stereo not given in full), the “activity change, negative = inhibition” value was 16.9% [at 57.1 µM] (inactive).

For the compound `Cc1cc(/C=C2/C(=O)NC(=O)N(Cc3ccco3)C2=O)c(C)n1-c1ccc(C(=O)O)cc1`, the Potency is 17.8 µM (active).

Take `O=C(CN1CCCC1=O)NCCc1ccccc1`: the “activity change, negative = inhibition” value is 0.404% (inactive).

Turning to `C[N+]12CN3CN(CN(C3)C1)C2`, the “activity change, negative = inhibition” value was 36.4% (inactive).

As for `Cc1ccccc1N1C(=O)NC(=O)/C(=C\c2cc(C)n(C)c2C)C1=O`, the “activity change, negative = inhibition” value is 3.72% (inactive).

As for `Cc1c(C(=O)O)cccc1-n1c(C)cc(/C=C2\C(=O)NC(=O)N(c3ccc4c(c3)OCO4)C2=O)c1C`, the Potency was 11.2 µM (active).

Take `CCN(CC)C(=O)c1ccc(NC(=O)c2sccc2-c2ccccc2)cc1`: the “activity change, negative = inhibition” value is -0.659% (inactive).

`CCOC(=O)c1ncn2c1[C@@H]1CCCN1C(=O)c1cc(OC)ccc1-2`: the “activity change, negative = inhibition” value was 12% [at 57.1 µM] (inactive).

As to `CCOc1ccc(-c2cc(C)n3nc(C(=O)Nc4ccc(C)c(C)c4)cc3n2)cc1`, the Potency was 8.91 µM (active).

Regarding `COc1ccc(CN2C(=O)NC(=O)/C(=C\c3ccc(OC)c(OC)c3OC)C2=O)cc1`, the “activity change, negative = inhibition” value was -16% (inactive).

Turning to `C=CCN(CC=C)C(=O)Nc1ccc(OCC)cc1`, the “activity change, negative = inhibition” value is -8.07% (inactive).

In the case of `COc1ccc2c3c1O[C@H]1C[C@@H](O)C=C[C@@]31CCN(C)C2`, the “activity change, negative = inhibition” value was 11.5% (inactive).

`Cc1nnc(NC(=O)c2cccn(Cc3cccc(F)c3)c2=O)s1`: the “activity change, negative = inhibition” value was 9.23% (inactive).

For the compound `O=C(OCC1O[C@@H](OC(=O)c2cc(O)c(O)c(O)c2)[C@@H](OC(=O)c2cc(O)c(O)c(O)c2)[C@@H](OC(=O)c2cc(O)c(O)c(O)c2)[C@@H]1OC(=O)c1cc(O)c(O)c(O)c1)c1cc(O)c(O)c(O)c1` (stereo not given in full), the Potency is 0.158 µM (active).

Regarding `NCCc1c[nH]c2ccc(O)cc12`, the “activity change, negative = inhibition” value is 11.3% [at 57.1 µM] (inactive).

Consider `O=Cc1cn(Cc2ccc(F)cc2Cl)c2ccccc12`, for which the “activity change, negative = inhibition” value is -14.2% (inactive).

Consider `OC(Cn1c2ccccc2c2ccccc21)C[n+]1ccccc1` (stereo not given), for which the “activity change, negative = inhibition” value is 38.7% (inactive).

As to `Cc1cc(C=C2C(=O)NC(=O)NC2=O)c(C)n1-c1ccncc1`, the “activity change, negative = inhibition” value was -12.2% (inactive).

As for `COc1ccc(N2C(=O)/C(=C/c3ccco3)C(=O)NC2=S)cc1`, the Potency was 2.82 µM (active).

`CCCCN1C2CCC1CC(OC(c1ccc(F)cc1)c1ccc(F)cc1)C2` (stereo not given): the “activity change, negative = inhibition” value is 16.4% [at 57.1 µM] (inactive).

As for `N[C@@H](Cc1c[nH]c2ccccc12)c1nnc(SCc2c(F)cccc2Cl)o1`, the “activity change, negative = inhibition” value is 4.81% (inactive).

`Cc1cccc(N2C(=O)NC(=O)/C(=C\c3cnn(-c4ccccc4)c3)C2=O)c1`: the Potency was 39.8 µM (active).

In the case of `O=C1NC(=O)N(c2ccc(F)cc2)C(=O)/C1=C/c1ccc2c(c1)CCCN2Cc1ccccc1`, the “activity change, negative = inhibition” value is -25.1% (inactive).

Turning to `COc1ccccc1N=Nc1c(O)[nH]c(=S)[nH]c1=O`, the “activity change, negative = inhibition” value was -3.75% (inactive).

Consider `CCOCCc1c(O)[nH]c(=S)[nH]c1=O`, for which the Potency was 35.5 µM (active).

Take `Cc1cc2ccccn2c1C(C[N+](=O)[O-])c1c(F)cccc1Cl` (stereo not given): the “activity change, negative = inhibition” value was 26.7% (inactive).

As for `Cc1ccc(-c2nn(CCC#N)cc2C(=O)O)cc1C`, the “activity change, negative = inhibition” value was 11.6% (inactive).

Turning to `CN(C)c1ccc(/C=C2\CC3C4CC=C5CC(O)CCC5(C)C4CCC3(C)C2=O)cc1` (stereo not given), the “activity change, negative = inhibition” value is 15.5% (inactive).

Take `O=C1NC(=O)N(c2ccccc2)C(=O)/C1=C/c1ccc([N+](=O)[O-])s1`: the “activity change, negative = inhibition” value was -41.5% (inactive).

For `Cc1ccc(-n2c(/C=C/c3cccc(C(F)(F)F)c3)nc3ccccc3c2=O)cc1`, the “activity change, negative = inhibition” value was -1.25% (inactive).
